# High-throughput results as filed in PubChem.
# Mcl1-Noxa inh = disrupts binding of human Mcl-1 to Noxa peptide. Q07820. TR-FRET Mcl-1/Noxa peptide binding, 2 h. inhibition, % at 21.7 µM. actives 1.5% (n = 220,000);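 active = compounds that cut the protein-peptide binding signal by more than 50% relative to plate controls in a single-dose test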;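 note: His-tagged Mcl-1 with rhodamine Noxa BH3 peptide and terbium anti-His antibody; 0% = Mcl-1 plus Noxa peptide wells and 100% = peptide-only wells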
# 14-3-3 Bad PPI = disrupts binding of bovine 14-3-3 zeta to phospho-Bad peptide; AID 781; TR-FRET 14-3-3zeta/Dy647-pBad peptide displacement, 1 h; inhibition, % at 21.7 µM; P63103; actives 0.71% (n = 220,000);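 active = inhibition above about 70%, limit read from the data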;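 note: 0% = full 14-3-3 plus peptide FRET controls and 100% = background without 14-3-3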
# Target sequence (P63103 whole entry, looked up): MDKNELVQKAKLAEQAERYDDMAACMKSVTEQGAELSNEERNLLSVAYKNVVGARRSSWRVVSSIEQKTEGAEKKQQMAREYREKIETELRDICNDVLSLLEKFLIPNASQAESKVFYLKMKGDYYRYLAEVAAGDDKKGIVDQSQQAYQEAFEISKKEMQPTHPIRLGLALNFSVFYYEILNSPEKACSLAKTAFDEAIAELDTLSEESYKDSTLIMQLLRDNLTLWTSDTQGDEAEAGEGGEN
# Bim-Mcl-1 = inhibitors of Bim-Mcl-1 interaction, human; Q07820; Bead-based flow cytometry, Bim peptide-Mcl-1 binding; inhibition, % at 10 µM; actives 0.1% (n = 190,000); AID 1009; in the data active = inhibition above about 40%;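 note: 0% = no compound tracer wells and 100% = peptide blocker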
# Mcl1 Bid PPI = Mcl-1/Bid interaction inhibition. actives 0.97% (n = 220,000). inhibition, % at 21.7 µM. TR-FRET Mcl-1/Bid-Dy647 peptide binding, 1536-well. AID 1021. Q07820;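 active = compounds that cut the binding signal by more than half at the single screening dose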;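 note: His-tagged Mcl-1 with europium anti-His antibody binding Bid BH3 peptide; 0% = Mcl-1 plus peptide wells and 100% = peptide-only wells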
# NCF1 inh = inhibitors of human p47phox binding; p47phox/p22phox peptide binding, fluorescence polarization, 2 h; inhibition, % at 24.7 µM; actives 0.53% (n = 220,000); AID 1274;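 active = inhibition above about 30%, limit read from the data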;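 note: 0% = p47phox with labelled peptide and 100% = labelled peptide alone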
# The depositor's hits bear a star; . = not tested or not shown. Sampled rows, rich in hits. Any-hit rate of the full collection: about 3.2%.
SMILES,Mcl1-Noxa inh,14-3-3 Bad PPI,Bim-Mcl-1,Mcl1 Bid PPI,NCF1 inh
Oc1ccccc1Nc1ncnc2c1oc1ccccc12,15,73*,-4,15,2
COc1ccc(/C=C2/SC(=S)N(c3ccc(S(=O)(=O)Nc4nccs4)cc3)C2=O)cc1,101*,-8,.,-61,-33
CC1=CC(=C2C(=O)c3ccccc3C2=O)C=C(C)N1Cc1ccco1,64*,-11,4,-18,-18
Cc1ccc(-n2nc(-c3ccco3)cc2C(=O)O)c(C)c1,79*,65,0,-42,-17
COc1ccc(-c2cn(-c3ccc(C)cc3C)c(=O)[nH]2)cc1OC,11,3,0,-38,-1
CC1(C2CC(C(F)(F)F)n3nc(C(=O)O)cc3N2)CC1 (centres undefined),7,-10,4,-76,-7
Cc1cc(OC(=O)c2ccc(S(=O)(=O)N(C)C)cc2)c([N+](=O)[O-])c(=O)[nH]1,31,12,-4,12,0
O=C(NCc1cccnc1)c1ccccc1CCc1ccccc1,23,6,-1,-12,0
CCC1(c2ccc(Cl)cc2)NC(=O)N(Cc2ccc(C(=O)OC)cc2)C1=O (centres undefined),16,-5,3,-5,-10
Cc1ccc(Cl)cc1N1CCN(C(=O)CSc2ccsc2[N+](=O)[O-])CC1,55*,-4,-8,-16,-36
O=C(NC(=S)Nc1ccc2cn[nH]c2c1)c1ccccc1,19,2,-1,-22,-10
O=C(O)CC1(CC(=O)Nc2ccc3c(c2)C(=O)OC3)CCCCC1,-1,6,.,-9,3
Cc1ccc(SCCNC(=O)c2ccc(CN3CCOCC3)cc2)cc1,12,-8,-1,-21,2
O=C(COc1ccc(Br)cc1)Nc1nc(-c2cccnc2)cs1,22,-2,.,-22,-37
COc1cc([N+](=O)[O-])cc(/C=N/NC(=O)CSc2ccccn2)c1O,-85,-7,.,-101,-13
COc1ccc(C(=O)Oc2cccnc2)cc1OC,14,73*,-2,-39,-10
COc1cc2oc(-c3ccc(O)cc3)cc(=O)c2c(O)c1OC,9,-1,.,-46,41*
CCN(CC)CCNC(=O)c1ccc(CS(=O)(=O)c2ccc(Br)cc2)o1,9,9,-2,58*,-7
COc1ccc(C(=O)COC(=O)c2ccc(OC)c(OC)c2)cc1OC,7,3,-1,3,96*
COc1cc(Cl)c(C)cc1NC(=O)CCCn1c(=O)oc2ccccc21,26,15,-1,95*,-7
O=C(Nc1cccnc1)c1ccc2nc(-c3ccccc3)c(-c3ccccc3)nc2c1,-9,-14,-3,-7,3
O=C1C(Cc2ccc3[nH]ccc3c2)NC(=S)N1c1ccccc1 (centres undefined),14,0,.,-89,-18
O=P(O)(COc1ccccc1)COc1ccccc1,16,72*,0,18,-10
COc1ccc(C(=O)/C=C/c2ccc(N3CCCCC3)c([N+](=O)[O-])c2)cc1,8,-3,-3,100*,-8
Cc1ccc(NC(=S)Nc2ccc(Cl)c(Cl)c2)c(OC(F)F)c1,30,-6,-4,-3,-9
SMILES,Mcl1-Noxa inh,14-3-3 Bad PPI,Bim-Mcl-1,Mcl1 Bid PPI,NCF1 inh
O=C(CCc1ccccc1)Nc1cc(C(=O)O)cc(C(=O)O)c1,16,-3,-3,7,6
CN(C)c1cc(NC(=O)CN2CCCC2)c2ccccc2n1,54*,38,.,37,7
Cc1ccccc1OCCCC(=O)Nc1ccc(N2CCOCC2)cc1,51*,3,35,-27,-4
CCCSc1nc2c(c(=O)[nH]c(=O)n2C)n1Cc1ccc(C)cc1,3,11,0,-12,33*
COc1cccc(Nc2nc(NCCO)c3ccccc3n2)c1,23,44,3,-34,-9
Cc1cccc(N=C2NC(=O)/C(=C/c3cccn3C)S2)c1C,30,3,.,-105,-101
CNc1ccc(Br)cc(C(=O)/C=C/c2cccc(OC)c2OC)c1=O,70*,39,19,0,-8
